This is a sample that favours compounds with a hit; in the whole collection about 3% have one here.
D3 ag = D3 dopamine receptor (human) agonism. 410,000 tested, 0.58% active. D3R DiscoveRx beta-arrestin cells, luminescence, 90 min. P35462. max activation, %; in the data active = max activation above about 30%; also: 0% is about no effect
Target sequence (P35462 whole entry, looked up): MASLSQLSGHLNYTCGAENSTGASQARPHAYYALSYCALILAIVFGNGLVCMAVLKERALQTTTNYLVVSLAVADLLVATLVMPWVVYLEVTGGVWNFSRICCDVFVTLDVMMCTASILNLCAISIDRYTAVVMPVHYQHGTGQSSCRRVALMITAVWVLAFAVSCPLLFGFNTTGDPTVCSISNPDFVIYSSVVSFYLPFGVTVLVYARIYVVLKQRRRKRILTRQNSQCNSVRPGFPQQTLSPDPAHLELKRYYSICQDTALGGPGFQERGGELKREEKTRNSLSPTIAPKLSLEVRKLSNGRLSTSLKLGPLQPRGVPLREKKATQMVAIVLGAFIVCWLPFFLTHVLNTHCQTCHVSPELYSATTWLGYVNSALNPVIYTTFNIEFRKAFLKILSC
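Agonist-mode cell screen: cells plated at 1500/well and incubated overnight at 37 °C, then exposed to library compounds for 90 min at 37 °C. Detection reagent was added for 30–60 min at room temperature, and luminescence was read.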
DRD3 antagonist = blocks the human D3 dopamine receptor; P35462; D3R cells, DiscoveRx beta-arrestin luminescence, antagonist mode; stronger effect = lower value; max response, negative = inhibition, %; 360,000 tested, 2.5% active; AID 652054; in the data active = max response below about -50%; inconclusive = no clear call, values can overlap the other calls; also: % is scaled to controls: 0 for no effect and ±100 for the full control effect
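Cells plated overnight at 1500 cells/well, then exposed to library compounds with dopamine controls for 90 minutes at 37 degrees C. DiscoveRx reagent added for 30–60 minutes at room temperature; luminescence read, quantitative HTS format.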
Nrf2 ARE act = activates Nrf2 signaling. AREc32 ARE-luciferase reporter (MCF7-derived line), luminescence, 24 h. 410,000 tested, 0.31% active. Potency, µM (highest dose often 46.1 µM), without a hit: top-dose activation, usual class: activators; also: potency is read from the fitted curve at half-maximal effect; % of control where 0% means no effect; nearly all actives have a fitted effect of over 65% in size
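AREc32 cells carrying an ARE-driven firefly luciferase reporter were seeded at 1000 cells/well in OPTI-MEM with 5% FBS, then exposed to compound for 24 hr at 37 deg C. Luminescence was read with Steady-Glo after 30 min at RT.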
Glioma ERSR ind = ER stress response induction in glioma; U87-MG GRP78 promoter luciferase reporter, 16 h; Potency, µM, for inactives: at the top dose activation, usual class: activators; 420,000 tested, 0.02% active; also: potency is read from the fitted curve at half-maximal effect; series mostly up to about 76 µM; % of control where 0% means no effect; nearly all actives have a fitted effect of over 35% in size
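Stably transfected U87-MG human glioma cells carrying a GRP78-based luminescent sensor were seeded at 1000 cells/well, pin-dosed with compounds and incubated 16 h. Luciferase reagent was then added, and end-point luminescence was read after 10 min at room temperature.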
* marks the source's active call; other numbers are inactive results; u = inconclusive; x = not tested or not shown; ! = not active in a repeat; [ ] = dose if it differs, or a comment. Unless noted, calls follow the shape of the dose curve; as a rule, active = well fitted curve in the direction sought with a large enough effect; inconclusive = small, poorly fitted or top-dose-only effect, or another doubt; inactive = no such curve, though single readings can be large; an effect the other way counts as inactive or inconclusive.

SMILES | D3 ag | DRD3 antagonist | Nrf2 ARE act | Glioma ERSR ind
C[C@H](NC(=O)CNC(=O)[C@@H](NC(=O)[C@H](Cc1ccccc1)NC(=O)CNC(=O)CNC[C@@H](N)Cc1ccccc1)[C@@H](C)O)C(=O)N[C@@H](CCCN=C(N)N)C(=O)N[C@@H](CCCCN)C(=O)N[C@@H](CO)C(=O)N[C@@H](C)C(=O)N[C@@H](CCCN=C(N)N)C(=O)N[C@@H](CCCCN)C(N)=O | x | x | x | -8%
COc1ccc(-c2c[n+](CC(=O)c3ccccc3)c3n2CCCCC3)cc1 | -22 | -61* | 0% | 0%
COc1ccc(/C=C/C(=O)O/N=C(\N)c2cccnc2)cc1OC | 3 | 0 | 6% | 8%
Cc1ccc(O)c2ncccc12 | -8 | x | x | -3%
CCCn1cc(CN2CCCC(C(=O)c3ccc4c(c3)OCO4)C2)c(C)n1 (centres undefined) | -21 | -53* | 0% | 5%
COc1ccc(OCCN2CCOCC2)cc1 | 1 | 9 | 0% | 2%
C#CCCCO/N=C1/C[C@@H](O)[C@@H](O)[C@@H]2[C@H]3C(=O)N(c4ccc(F)cc4F)C(=O)[C@@H]3CC[C@@H]12 | x | x | x | -6%
Cc1nn2c(-c3ccncc3)nnc2c2ccccc12 | 4 | 18 | 4% | 0%
CC(=C/c1ccccc1)/C=N/n1c(-c2ccco2)n[nH]c1=S | -4 | -23 | 24% | 0%
CCN(CC)c1nc(N)c2c(N)n(-c3ccccc3C)c(=S)c(C#N)c2c1C#N | 1 | -82* | 0% | 0%
COc1cccc(NC(=O)c2ccc(NCCCN3CCC(C)CC3)c([N+](=O)[O-])c2)c1 | -20 | -54* | 3% | -4%
Cc1cc(OCC(=O)N2CCOCC2)c(C(C)C)cc1Cl | -10 | -77* | 3% | -1%
CC(C)N(CCNC(=O)c1ccc(CS(=O)(=O)c2c(Cl)cccc2Cl)o1)Cc1ccccc1 | -22 | -70* | 0% | 0%
CCOc1cccc(CNCCNC(=O)c2nonc2N)c1 | -11 | -50* | -1% | -3%
OCCNCC(O)Cn1ccc2ccccc21 (centres undefined) | -1 | -52* | -1% | -2%
COc1ccc(CN(C)C(=O)c2ccc(COc3ccccc3)cc2)c(OC)c1 | -16 | -5 | 0% | -2%
O=C(NCCN1CCOCC1)c1cc(-c2cccs2)on1 | -28 | u | u | 11µM*
CCC1CCCCN1CCCNC(=O)C1CCCN(c2nn3c(=O)cc(C)nc3s2)C1 (centres undefined) | -1 | -2 | 0% | -3%
CC(Oc1ccccc1)C(=O)NNC(=O)c1ccccn1 (centres undefined) | -1 | 3 | 0% | -3%
FC(F)(F)c1cc(Sc2ccccc2)nc(-c2ccccn2)n1 | 34* | 31 | 16% | 4%
OCCN1CCN(c2ncnc3c2c(-c2ccccc2)cn3-c2ccc(F)cc2)CC1 | -20 | -75* | 9% | -2%
CCOC(=O)CCc1ccc(NC(=O)/C=C/c2ccc([N+](=O)[O-])o2)cc1 | -17 | 1 | u | -14%
Cc1cccc(C(=O)NC(=S)Nc2ccc(Cc3ccncc3)cc2)c1 | 2 | -78* | 2% | 7%
CCn1c(-c2ccccc2F)nc2cc(C(=O)NCc3ccc(C)o3)cc(NC(C)=O)c21 | x | x | x | -6%
COc1ccccc1C(=O)NCCN1CCC(n2c(=O)[nH]c3ccccc32)CC1 | -16 | 0 | 0% | x
SMILES | D3 ag | DRD3 antagonist | Nrf2 ARE act | Glioma ERSR ind
CCN(CC)CCOC(=O)[C@@H](c1ccccc1)C1CCCCC1 | x | x | x | -5%
OCCCCC#Cc1c(-c2ccsc2)sc2ccccc12 | 7 | 16 | u | -2%
COc1ccc(NC(=O)C2CCC(CNc3c(N4CCC(C)CC4)c(=O)c3=O)CC2)cc1OC (centres undefined) | 2 | -105*! | 0% | -2%
CSc1nc(N)nc2c1ncn2CC(=O)NCc1ccc2[nH]ccc2c1 | 48* | 13 | 4% | -2%
O=C(Nc1nnc(SCc2ccccc2Cl)s1)C1COc2ccccc2O1 (centres undefined) | -1 | -59* | 0% | -3%
COc1ccccc1C1CN(CC(=O)N2CCC(N3CCOCC3)CC2)Cc2ccccc2O1 (centres undefined) | x | x | x | -3%
C/C(=N\OCc1nc2ccccc2c(=O)n1/N=C/c1cc(C)cc([N+](=O)[O-])c1O)c1ccccc1 | 2 | -6 | 0% | 2%
O=C(NCc1ccc(Cl)cc1)c1cnc2sc(N3CCCCCC3)nn2c1=O | 5 | x | -1% | -2%
COc1ccc(Cl)cc1C(=O)NNC(=O)COC(=O)CCN=C1NS(=O)(=O)c2ccccc21 | -65 | -108* | 0% | -3%
O=C(C1CCOC1)N1CCOc2ccc(CN3CCC(Oc4cccnc4)CC3)cc2C1 (centres undefined) | x | x | x | -2%
Cc1ccc(N/C(C(Cl)=C(Cl)Cl)=C(/Cl)[N+](=O)[O-])c(C)c1 | -3 | 1 | 22µM* | u
COC(=O)N/N=C/c1ccccc1 | 42* | 7 | 1% | 4%
CCC(=O)Nc1cc(C(F)(F)F)ccc1N1CCOCC1 | 0 | -21 | 1% | 7%
O=C(NCC(c1ccco1)N1CCc2ccccc2C1)C(=O)Nc1ccccc1 (centres undefined) | -34 | -90* | 2% | -4%
CCN(C[C@H]1N[C@@](Cc2ccccc2)(C(=O)OC)[C@H]2C(=O)N(Cc3ccccc3)C(=O)[C@@H]12)C(=O)C1CCCCC1 | -26 | -57* | 0% | 1%
Cc1ncc2c(c1CNC(=O)/C=C/c1cccs1)CCN(C(=O)c1noc3c1CCCC3)C2 | x | x | x | -4%
Oc1cc(-c2nc3ccccc3s2)cc2c1OCCN(Cc1cccn1-c1nccs1)C2 | x | x | x | 3%
CC1(C(=O)NC2CCN(Cc3ccccc3)CC2)CCN1Cc1ccc2ccccc2c1 (centres undefined) | -11 | -97* | 6% | -1%
COc1cccc(CN2CCN(c3cccc(C(F)(F)F)c3)CC2)c1OC | -29 | -73* | 0% | -2%
Cc1ccc(NC(=O)CCN2CCC(C)CC2)cc1 | -22 | -62* | -1%[9.22 µM] | -1%
Cc1ncc(C23CC4CC(CC(C4)C2)C3)[nH]1 | -5 | -55* | 0% | -7%
c1ccc(CN2CCC(CNc3ncnc4ccccc34)C2)cc1 (centres undefined) | -16 | -64* | 0% | -3%
CCCc1cc(=O)[nH]c2nnc(SCC(=O)Nc3ccc(OC)cc3)n12 | 1 | x | 0% | -3%
COc1ccccc1-c1ccnc(-n2ncc(C(=O)N[C@H]3CCCCNC3=O)c2C2CC2)n1 | x | x | x | -4%
COc1cccc(NC(=O)C2CCN(c3nc4ccccc4nc3C(F)(F)F)CC2)c1 | 32* | x | 1% | -3%
SMILES | D3 ag | DRD3 antagonist | Nrf2 ARE act | Glioma ERSR ind
CN1CCN(CC(=O)N2CCn3c4c(c5cc(C6CCCCC6)ccc53)CCCC42)CC1 (centres undefined) | 3 | -65* | -3% | -13%
CC1CCN(CCCCOc2ccc(C(=O)c3ccccc3)cc2)CC1 | -15 | -75* | 0% | -7%
OCCC#Cc1c(-c2ccsc2)sc2ccccc12 | -42 | 0 | 2.5µM* | -1%
Cc1ccc(SCCOCCN2CCc3ccccc3C2)cc1 | -11 | -105* | 3% | -6%
CCCn1nc2cc(C(=O)N(CC)c3ccc(OC)cc3)ccc2c1OCC | 49* | 3 | 0% | -5%
NC(N)=NCCC[C@H](NC(=O)c1ccccc1)C(=O)Nc1ccc([N+](=O)[O-])cc1 | x | x | x | 3%
Cc1ccc(NC(=S)N(CCCN2CCN(C)CC2)Cc2cccs2)cc1 | -4 | -2 | -1% | -3%
CO[C@H]1[C@H](NC(=O)c2ccsc2)c2ccccc2C12CCN(Cc1cccc3ncccc13)CC2 | x | x | x | -4%
CCOc1ccc(/C=C/C(=O)N(CC)CC(=O)Nc2ccc3c(c2)OCCO3)cc1OC | -7 | 1 | 0% | 6%
